Holding throughout (experiment): yeast three-hybrid, YBZ-1, SC-Leu-His + 0.5 mM 3-AT, 4 days
What all share (details): tags: N-Gal4 AD-HA kept; label: inside an RPR1-promoter hybrid RNA with tandem MS2 sites; ssRNA

For one assay, the target named is PUM1 PUF domain R8-AYK (Homo sapiens, UniProt Q14671 828-1176, N1122A;Q1126K). The essentials: (§1)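 Each repeat of the Pumilio-1 PUF domain was randomized at its three base-contacting residues, and these libraries were co-expressed from a centromeric plasmid with matching RNA elements in strain YBZ-1. After four days on SC-Leu (input) or SC-Leu-His + 0.5 mM 3-AT (selection), the repeat regions were PCR-amplified and Illumina-sequenced. The interaction score compares variant frequency between input and selection as a log change, computed in log2 with a pseudocount of 1 for absent variants.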

A further assay addresses PUM1 PUF domain R8-RFL (Homo sapiens, UniProt Q14671 828-1176, N1122R;Y1123F;Q1126L). The essentials:
as §1

The next assay deals with PUM1 PUF domain R2-GWG (Homo sapiens, UniProt Q14671 828-1176, N899G;Y900W;Q903G). The essentials:
as §1

A further assay has as its target PUM1 PUF domain R2-NRG (Homo sapiens, UniProt Q14671 828-1176, Y900R;Q903G). The essentials:
as §1

The target in the next assay is PUM1 PUF domain R5-RMP (Homo sapiens, UniProt Q14671 828-1176, C1007R;R1008M;Q1011P). The essentials:
as §1

The next assay deals with PUM1 PUF domain R3-GHP (Homo sapiens, UniProt Q14671 828-1176, C935G;R936H;Q939P). The essentials: as §1
Another assay concerns the target PUM1 PUF domain R3-WCG (Homo sapiens, UniProt Q14671 828-1176, C935W;R936C;Q939G). The essentials:
as §1

In a further assay the target is T1, PUM1 PUF domain R6-YWV (Homo sapiens, UniProt Q14671 828-1176, N1043Y;Y1044W;Q1047V).
T1 sequence: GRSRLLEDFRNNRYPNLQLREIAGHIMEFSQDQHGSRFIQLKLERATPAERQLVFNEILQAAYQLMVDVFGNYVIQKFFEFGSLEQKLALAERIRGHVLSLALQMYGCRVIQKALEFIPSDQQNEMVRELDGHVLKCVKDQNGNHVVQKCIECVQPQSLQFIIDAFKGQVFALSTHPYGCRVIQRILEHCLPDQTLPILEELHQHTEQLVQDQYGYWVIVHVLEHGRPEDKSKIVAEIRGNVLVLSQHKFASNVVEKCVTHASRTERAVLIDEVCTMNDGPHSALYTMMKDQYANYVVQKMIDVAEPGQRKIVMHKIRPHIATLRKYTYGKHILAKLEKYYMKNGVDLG
The essentials:
as §1

A further assay concerns the target T2, PUM1 PUF domain R6-SWA (Homo sapiens, UniProt Q14671 828-1176, N1043S;Y1044W;Q1047A).
T2 sequence: T1 sequence with Y216S, V220A
The essentials:
as §1

A further assay addresses PUM1 PUF domain R7-RIL (Homo sapiens, UniProt Q14671 828-1176, S1079R;N1080I;E1083L). The essentials:
as §1

Positions count from the first letter of the chain named.

As for “GGCUAGAACUAGUGGAUCCCCCGGCGCCCGGCGGCUCGAGCCCGGGUAAGCGUAAAUAGUCUGCAUGCCGCCGGGCGCCAUGCCUGCAGGUCGACUCUAGAAAACAUG”, the binding signal with PUM1 PUF domain R8-AYK is 4.11 log2 enrichment (interaction score); with PUM1 PUF domain R8-RFL it was 5.36 log2 enrichment (interaction score).
As for “GGCUAGAACUAGUGGAUCCCCCGGCGCCCGGCGGCUCGAGCCCGGGUAAGUGUAAAGAGUCUGCAUGCCGCCGGGCGCCAUGCCUGCAGGUCGACUCUAGAAAACAUG”, the binding signal with PUM1 PUF domain R2-GWG was 2.13 log2 enrichment (interaction score).
For the sequence “GGCUAGAACUAGUGGAUCCCCCGGCGCCCGGCGGCUCGAGCCCGGGUAAGUGUAAAAAGUCUGCAUGCCGCCGGGCGCCAUGCCUGCAGGUCGACUCUAGAAAACAUG”, the binding signal is 3.32 log2 enrichment (interaction score) with PUM1 PUF domain R2-GWG and 2.91 log2 enrichment (interaction score) with PUM1 PUF domain R2-NRG.
For the sequence “GGCUAGAACUAGUGGAUCCCCCGGCGCCCGGCGGCUCGAGCCCGGGUAAGUGUCAAUAGUCUGCAUGCCGCCGGGCGCCAUGCCUGCAGGUCGACUCUAGAAAACAUG”, the binding signal in the assay with PUM1 PUF domain R5-RMP was 4.09 log2 enrichment (interaction score).
For “GGCUAGAACUAGUGGAUCCCCCGGCGCCCGGCGGCUCGAGCCCGGGUAAGUGUAAGUAGUCUGCAUGCCGCCGGGCGCCAUGCCUGCAGGUCGACUCUAGAAAACAUG”, the binding signal was 4.47 log2 enrichment (interaction score) in the assay with PUM1 PUF domain R3-GHP and 4.13 log2 enrichment (interaction score) with PUM1 PUF domain R3-WCG.
Consider “GGCUAGAACUAGUGGAUCCCCCGGCGCCCGGCGGCUCGAGCCCGGGUAAGUGAAAAUAGUCUGCAUGCCGCCGGGCGCCAUGCCUGCAGGUCGACUCUAGAAAACAUG”, for which the binding signal in the assay with PUM1 PUF domain R6-YWV is 4.97 log2 enrichment (interaction score); with PUM1 PUF domain R6-SWA it was 3.21 log2 enrichment (interaction score).
Turning to “GGCUAGAACUAGUGGAUCCCCCGGCGCCCGGCGGCUCGAGCCCGGGUAAGUGUAAAUAGUCUGCAUGCCGCCGGGCGCCAUGCCUGCAGGUCGACUCUAGAAAACAUG”, the binding signal in the assay with PUM1 PUF domain R5-RMP was 0.45 log2 enrichment (interaction score); with PUM1 PUF domain R8-AYK, 2.5 log2 enrichment (interaction score); with PUM1 PUF domain R6-SWA it was 1.55 log2 enrichment (interaction score); with PUM1 PUF domain R2-NRG, 2.44 log2 enrichment (interaction score); with PUM1 PUF domain R8-RFL, 4.7 log2 enrichment (interaction score).
As to “GGCUAGAACUAGUGGAUCCCCCGGCGCCCGGCGGCUCGAGCCCGGGUAAGUUUAAAUAGUCUGCAUGCCGCCGGGCGCCAUGCCUGCAGGUCGACUCUAGAAAACAUG”, in the assay with PUM1 PUF domain R7-RIL, the binding signal was 2.38 log2 enrichment (interaction score).
On to “GGCUAGAACUAGUGGAUCCCCCGGCGCCCGGCGGCUCGAGCCCGGGUAAGUGUAAUUAGUCUGCAUGCCGCCGGGCGCCAUGCCUGCAGGUCGACUCUAGAAAACAUG”, for which the binding signal in the assay with PUM1 PUF domain R3-GHP was 4.31 log2 enrichment (interaction score).

The values above are taken from publication PMC8384837, “Expanding the binding specificity for RNA recognition by a PUF domain”.
